Laboratory results published in PubChem BioAssay AID2796 (The Scripps Research Institute Molecular Screening Center, 2010).
Hit rate of the full screen: of about 320,000 compounds, about 8,000 (2.5%) were called active. The sample holds actives, similar compounds and a random draw of the others, so the mix is not that of the screen. No stated cut-off is given here; in the data, active means activation above about 47%; inactive means the rest.

Each molecule was assayed against Aryl hydrocarbon receptor (Homo sapiens) (UniProt P35869) (assay: AHR activators, primary screen, cell-based, luminescence, luciferase reporter, human (AID 2796;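 further: 0% = vehicle wells and 100% = reference agonist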)). Details: AHR-responsive luciferase reporter cells, at 5 µM, stronger effect = higher value.
Sequence of Aryl hydrocarbon receptor (Homo sapiens) (P35869 whole entry, looked up): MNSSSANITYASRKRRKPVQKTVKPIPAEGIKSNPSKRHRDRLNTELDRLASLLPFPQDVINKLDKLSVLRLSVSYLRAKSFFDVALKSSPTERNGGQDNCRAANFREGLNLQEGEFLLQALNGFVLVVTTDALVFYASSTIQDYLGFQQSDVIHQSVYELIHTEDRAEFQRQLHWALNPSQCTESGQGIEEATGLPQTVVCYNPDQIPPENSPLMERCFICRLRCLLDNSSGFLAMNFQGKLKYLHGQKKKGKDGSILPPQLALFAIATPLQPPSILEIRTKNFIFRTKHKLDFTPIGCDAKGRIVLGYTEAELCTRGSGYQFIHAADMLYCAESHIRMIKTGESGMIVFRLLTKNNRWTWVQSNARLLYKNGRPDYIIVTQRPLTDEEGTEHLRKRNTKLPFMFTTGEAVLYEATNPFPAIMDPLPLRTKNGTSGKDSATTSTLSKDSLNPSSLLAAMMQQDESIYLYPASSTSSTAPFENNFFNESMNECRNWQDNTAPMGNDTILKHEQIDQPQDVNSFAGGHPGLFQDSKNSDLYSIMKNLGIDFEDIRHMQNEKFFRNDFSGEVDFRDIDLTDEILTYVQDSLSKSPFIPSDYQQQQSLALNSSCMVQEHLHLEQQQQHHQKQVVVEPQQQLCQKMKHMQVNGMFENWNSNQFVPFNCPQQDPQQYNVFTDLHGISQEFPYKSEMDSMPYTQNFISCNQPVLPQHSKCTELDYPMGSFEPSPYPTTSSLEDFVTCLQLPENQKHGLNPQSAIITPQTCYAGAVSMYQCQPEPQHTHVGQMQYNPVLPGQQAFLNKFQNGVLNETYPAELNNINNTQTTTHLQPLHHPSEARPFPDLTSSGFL

SMILES | activation
COc1ccc(NS(=O)(=O)c2cc(NC(=O)c3ccc(S(=O)(=O)N(C)C)cc3)ccc2N2CCOCC2)cc1 | 0.52% (inactive)
Cc1ccc(Nc2nc(N3CCOCC3)nc(N3CCOCC3)n2)cc1Cl | 12.7% (inactive)
CCOc1ccc(S(=O)(=O)Nc2nc3cc(OC)ccc3s2)cc1 | -1.36% (inactive)
O=C(/C(=C/c1cccc(Cl)c1)c1nc2ccccc2[nH]1)c1ccccc1 | 44.8% (inactive)
O=C(NCCCn1ccnc1)c1cc(Br)c(Br)s1 | 57.3% (active)
O=c1c2cc(-c3ccccc3)sc2nc2n1N=C(c1cccs1)CS2 | 58.8% (active)
CCC1(c2ccccc2)NC(=O)N(CC(=O)Nc2ccccc2C(=O)NC2CCCC2)C1=O (centres undefined) | 1.57% (inactive)
CC(OC(=O)c1cc2ccccc2[nH]1)C(=O)N(C)c1ccccc1 (centres undefined) | 28.8% (inactive)
CCOc1ccc(NC(=O)Nc2cc(C)ccc2OC)cc1 | -5.37% (inactive)
Cc1c(CN2CCC(n3nccc3NC(=O)CCc3ccccc3)CC2)cnn1C | 1.39% (inactive)
O=[N+]([O-])c1cccc(C2=NCCS2)c1 | 0.6% (inactive)
COCCSc1nnc(NC(=O)c2cc(OC)c(OC)cc2[N+](=O)[O-])s1 | 1.43% (inactive)
Cn1c(C(=O)NCCc2ccsc2)cc2c(=O)n(C)c3ccccc3c21 | 86.4% (active)
COc1cc(NC(=O)c2cccs2)ccc1NC(=O)c1ccccc1Cl | -11.1% (inactive)
Cc1cccc(C)c1Nc1nnc(SCC(=O)NCCCN2CCCC2=O)s1 | -0.54% (inactive)
C=CCSc1nsc(NC(=O)Nc2cccc(C(C)=O)c2)n1 | 41.3% (inactive)
Cc1c(C(=O)NC(=S)NCc2cccnc2)oc2ccccc12 | 6.27% (inactive)
Clc1ccc(Nc2nc(-c3cccs3)cs2)nc1 | 96.2% (active)
COC(=O)c1ccc(NC(=O)CSc2nc(N)c(NC(=O)c3ccc(Br)o3)c(=O)[nH]2)cc1 | -1.66% (inactive)
COc1ccc(S(=O)(=O)NC(C)c2ccccc2)cc1C(=O)N1CCCCC1 (centres undefined) | 2.64% (inactive)
CCOc1ccc(C2c3[nH]c4ccccc4c3CCN2Cc2cn(CC)nc2C)cc1 (centres undefined) | 58.7% (active)
O=C(COC(=O)c1ccc[nH]c1=O)Nc1ccc2c(c1)OC(F)(F)O2 | 0.45% (inactive)
C=CCn1c(CCNC(=O)c2cccs2)n[nH]c1=S | -2.49% (inactive)
O=C(c1cncc(Br)c1)N1CCN(c2ccc([N+](=O)[O-])cc2)CC1 | 52.5% (active)

SMILES | activation
N#CC1(NC(=O)COc2ccc3oc4ccccc4c3c2)CCCCC1 | 4.73% (inactive)
CCCOc1ccc(Cc2c(Cl)nc(SC)nc2NC)cc1 | 2.63% (inactive)
S=c1[nH]cc(-c2ccc(Cl)cc2)n1-c1ccccc1 | 6.37% (inactive)
CCC(=O)N(Cc1cc2ccccc2[nH]c1=O)c1ccc(OC)cc1 | 3.79% (inactive)
N#C/C(=C1/CCCN1)c1ccccn1 | 0.38% (inactive)
FC(F)(F)c1cc(C(F)(F)F)c2ccc(N3CCN(c4ccccc4)CC3)nc2n1 | 3.17% (inactive)
S=C1NC(c2ccccc2)=NCN1c1ccc(Br)cc1 | 1.57% (inactive)
CCS(=O)(=O)c1ccc(O)c(NC(=O)COc2ccc(Cl)cc2)c1 | -3.28% (inactive)
C=CCCC(=O)Nc1nc(C)c(-c2csc(Nc3ccc(Cl)cc3)n2)s1 | 56.6% (active)
COc1ccc(C(=O)NC(=S)Nc2ccc(Cl)cn2)cc1OC | 5.66% (inactive)
O=S(=O)(NCc1ccccc1Br)c1ccccc1Br | -0.52% (inactive)
O=C(NCc1ccco1)c1nc2ncccn2n1 | -0.33% (inactive)
Cc1ccc(NC(=O)Nc2cccnc2)cc1 | 83.7% (active)
COc1ccc2nc(Nc3nc(-c4cc5ccccc5oc4=O)cs3)sc2c1 | 56.3% (active)
CC(C)=CCN1CCN(Cc2ccc(Oc3ncccn3)cc2)CC1CCO (centres undefined) | -1.11% (inactive)
O=C(N/N=C/c1ccco1)c1csc2c1CCCC2 | 8.16% (inactive)
Cc1cc(=O)n2[nH]c(-c3sccc3-n3c(C)ccc3C)cc2n1 | 10% (inactive)
Cc1ccc(-c2csc(-c3cc(C)on3)n2)cc1 | -2.07% (inactive)
COc1ccc(C(C(O)C(=O)c2c[nH]c3ccccc23)N2CCN(c3ccccc3)CC2)cc1 (centres undefined) | 12.8% (inactive)
CCCNC(=O)C(=O)Nc1cc2c3c(c1)CCC(=O)N3CCC2 | 28.5% (inactive)
CCOc1ccc(N(CC)S(=O)(=O)c2cccc3nsnc23)cc1 | 5.33% (inactive)
COc1ccc(C2OCC3(CO2)SC(=O)NC3=O)cc1OC (centres undefined) | 3.57% (inactive)
COc1cccc(NC(=O)CC(c2ccc(OC(C)C)cc2)c2ccccc2OC)c1 (centres undefined) | -0.21% (inactive)
CCSc1nc2c(c(=O)[nH]1)C(c1cccnc1)C(C(=O)OC(C)C)=C(C)N2 (centres undefined) | 0.13% (inactive)

SMILES | activation
CCCCN(CC(=O)NC(C)(C)C)C(=O)C(=O)Nc1ccc2c(c1)OCCO2 | 7.49% (inactive)
Nc1nonc1-c1noc(-c2ccc(Br)o2)n1 | 14.2% (inactive)
CC(C)C(=O)Nc1c(C(=O)c2ccc(F)cc2)oc2ccccc12 | 132% (active)
CC(=O)Nc1ccc(S(=O)(=O)NCC2CCC(C(=O)NCCc3ccccc3)CC2)cc1 (centres undefined) | 0.11% (inactive)
COc1cc2ccccc2cc1C(=O)Nc1nc(C)c(C(C)=O)s1 | 6.6% (inactive)
Cc1ccc(C(=O)OC2=CC(=O)CC(C)(C)C2)cc1 | 3.37% (inactive)
CCOC(=O)c1ccc(NC(=O)c2cc(=O)[nH]c3ccccc23)cc1 | -0.98% (inactive)
CCC(=O)c1ccc(OCC(=O)OCC(=O)N2CCc3ccccc3C2)cc1 | -1.4% (inactive)
O=C(Cn1nc(CNc2ccc(Cl)cc2)[n+]2c1CCCCC2)c1ccc(Cl)cc1 | 28.6% (inactive)
O=C(CN(Cc1ccc(Br)cc1)S(=O)(=O)c1ccccc1)NCc1ccncc1 | 1.87% (inactive)
Cc1cccc(C(=O)Nc2nnc(Cc3c[nH]c4ccccc34)s2)c1 | 22.8% (inactive)
C(=N/Nc1cc(N2CCOCC2)nc(N2CCOCC2)n1)/c1ccccc1 | -0.44% (inactive)
O=C(OCc1ccc(Br)cc1)c1cccc(-c2nnc(-c3ccccc3)o2)c1 | 11.6% (inactive)
CC(C)(C)n1nc(Cc2cccc3ccccc23)c(C#N)c1N | 51.2% (active)
Cn1ccc(=Nc2ccc(NC(=O)c3ccc(N=c4ccn(C)c5ccc([N+](=O)[O-])cc45)cc3)cc2)cc1 | 2.76% (inactive)
CCc1nnc(NC(=O)/C=C/c2ccc(C)o2)s1 | 28.2% (inactive)
O=C(CCNS(=O)(=O)c1ccc(Br)cc1)NCC1CCCO1 (centres undefined) | 0.8% (inactive)
COCc1c(C(=O)OCC(=O)Nc2ccc(OC(F)F)cc2)oc2ccccc12 | -0.02% (inactive)
O=C(CNC(=O)Cc1ccccc1)NCC(=O)OCC(=O)c1ccccc1Cl | 22.1% (inactive)
COc1cccc(OCc2cc(/C=N/NC(=O)c3nc(Cl)c(Cl)c(N)c3Cl)ccc2OC)c1 | 73.8% (active)
CCOC(=O)c1nc(-c2ccc3c(c2)OCO3)[nH]c1C | 102% (active)
COc1cc(S(=O)(=O)N2CCN=C2c2ccccc2)ccc1Cl | 1.21% (inactive)
Cc1ccc(NS(=O)(=O)c2c(C)[nH]c(=O)[nH]c2=O)cc1C | -2.23% (inactive)
CC(C)(C)c1cc(C(=O)N/N=C/c2ccc([N+](=O)[O-])s2)n[nH]1 | -8.74% (inactive)

SMILES | activation
Fc1ccccc1/C=N/n1c(-c2cccnc2)n[nH]c1=S | 5.29% (inactive)
O=C(CSc1ccccn1)Nc1nc2c(ccc3ccccc32)s1 | 96.3% (active)
O=C(NCCCn1ccnc1)c1cc(-c2ccccc2)on1 | 168% (active)
Cn1cccc1/C=N/NC(=O)c1ccc(OC(F)(F)C(F)F)cc1 | 3.37% (inactive)
Fc1ccc2[nH]c3c(N4CCSCC4)ncnc3c2c1 | 58.6% (active)
COc1cccc(OC)c1C(=O)Nc1ccc(Cc2ccncc2)cc1 | 15.6% (inactive)
CN(C)c1ccc(CNC2C3CC4CC(C3)CC2C4)cc1 (centres undefined) | 1.86% (inactive)
COc1ccccc1C(=O)N(Cc1ccc(C)o1)C1CCS(=O)(=O)C1 (centres undefined) | -1.67% (inactive)
O=C(Nc1ccc(C2CC2(Cl)Cl)cc1)c1cccc([N+](=O)[O-])c1 (centres undefined) | 96.3% (active)
CCOC(=O)c1cc(NC(=O)c2cccnc2)ccn1 | 4.05% (inactive)
Cc1ccc(C(=O)NNC(=O)c2cccs2)cc1 | -3.24% (inactive)
Cc1ccc(N(C(=O)c2sc(C)nc2C)C(C(=O)NC(C)(C)C)c2ccncc2)cc1 (centres undefined) | -0.51% (inactive)
CCCC(=O)Nc1ccc(C(=O)NCCCn2ccnc2)cc1 | 0.23% (inactive)
Cc1[nH]c2ccccc2c1/C=N/NC(=O)CNC(=O)c1ccc2c(c1)OCO2 | 18.3% (inactive)
CC(C)N(C(=O)CSc1nnc(NC2CC2)s1)c1ccccc1 | 7.53% (inactive)
CCCOc1ccccc1-c1nc(SCCC(=O)O)n[nH]1 | 10.6% (inactive)
O=C(Nc1cccc(Cl)c1)C1CCCN(c2cnccn2)C1 (centres undefined) | 82.4% (active)
CCCNC(=O)CSc1nc(Cc2ccccc2)nc2ccccc12 | -0.23% (inactive)
CC1CCc2sc3nc(N4CCN(CCO)CC4)n4ncnc4c3c2C1 (centres undefined) | 61.8% (active)
Cc1ccc(C(=O)Nc2ccc3c(c2)OCO3)cc1S(=O)(=O)N1CCCCC1 | 38.4% (inactive)
O=C1OC[C@@H]2CCCN2C(=O)[C@H](CC(=O)N(CCO)Cc2ccccc2)C/C=C\CC[C@@H]1Cc1ccc(F)cc1 | -2.45% (inactive)
COc1ccc2oc(=O)cc(-c3cc4ccccc4o3)c2c1 | 18.4% (inactive)
